This note sets out measurements from the supplement of paper PMC10849652.

The full data set covers some 8,800 targets. This sample favours those with a hit. About 0.5% of all pairs of compound and target were hits.

Sequence of UniProt Q5T011 (Q5T011 whole entry, looked up): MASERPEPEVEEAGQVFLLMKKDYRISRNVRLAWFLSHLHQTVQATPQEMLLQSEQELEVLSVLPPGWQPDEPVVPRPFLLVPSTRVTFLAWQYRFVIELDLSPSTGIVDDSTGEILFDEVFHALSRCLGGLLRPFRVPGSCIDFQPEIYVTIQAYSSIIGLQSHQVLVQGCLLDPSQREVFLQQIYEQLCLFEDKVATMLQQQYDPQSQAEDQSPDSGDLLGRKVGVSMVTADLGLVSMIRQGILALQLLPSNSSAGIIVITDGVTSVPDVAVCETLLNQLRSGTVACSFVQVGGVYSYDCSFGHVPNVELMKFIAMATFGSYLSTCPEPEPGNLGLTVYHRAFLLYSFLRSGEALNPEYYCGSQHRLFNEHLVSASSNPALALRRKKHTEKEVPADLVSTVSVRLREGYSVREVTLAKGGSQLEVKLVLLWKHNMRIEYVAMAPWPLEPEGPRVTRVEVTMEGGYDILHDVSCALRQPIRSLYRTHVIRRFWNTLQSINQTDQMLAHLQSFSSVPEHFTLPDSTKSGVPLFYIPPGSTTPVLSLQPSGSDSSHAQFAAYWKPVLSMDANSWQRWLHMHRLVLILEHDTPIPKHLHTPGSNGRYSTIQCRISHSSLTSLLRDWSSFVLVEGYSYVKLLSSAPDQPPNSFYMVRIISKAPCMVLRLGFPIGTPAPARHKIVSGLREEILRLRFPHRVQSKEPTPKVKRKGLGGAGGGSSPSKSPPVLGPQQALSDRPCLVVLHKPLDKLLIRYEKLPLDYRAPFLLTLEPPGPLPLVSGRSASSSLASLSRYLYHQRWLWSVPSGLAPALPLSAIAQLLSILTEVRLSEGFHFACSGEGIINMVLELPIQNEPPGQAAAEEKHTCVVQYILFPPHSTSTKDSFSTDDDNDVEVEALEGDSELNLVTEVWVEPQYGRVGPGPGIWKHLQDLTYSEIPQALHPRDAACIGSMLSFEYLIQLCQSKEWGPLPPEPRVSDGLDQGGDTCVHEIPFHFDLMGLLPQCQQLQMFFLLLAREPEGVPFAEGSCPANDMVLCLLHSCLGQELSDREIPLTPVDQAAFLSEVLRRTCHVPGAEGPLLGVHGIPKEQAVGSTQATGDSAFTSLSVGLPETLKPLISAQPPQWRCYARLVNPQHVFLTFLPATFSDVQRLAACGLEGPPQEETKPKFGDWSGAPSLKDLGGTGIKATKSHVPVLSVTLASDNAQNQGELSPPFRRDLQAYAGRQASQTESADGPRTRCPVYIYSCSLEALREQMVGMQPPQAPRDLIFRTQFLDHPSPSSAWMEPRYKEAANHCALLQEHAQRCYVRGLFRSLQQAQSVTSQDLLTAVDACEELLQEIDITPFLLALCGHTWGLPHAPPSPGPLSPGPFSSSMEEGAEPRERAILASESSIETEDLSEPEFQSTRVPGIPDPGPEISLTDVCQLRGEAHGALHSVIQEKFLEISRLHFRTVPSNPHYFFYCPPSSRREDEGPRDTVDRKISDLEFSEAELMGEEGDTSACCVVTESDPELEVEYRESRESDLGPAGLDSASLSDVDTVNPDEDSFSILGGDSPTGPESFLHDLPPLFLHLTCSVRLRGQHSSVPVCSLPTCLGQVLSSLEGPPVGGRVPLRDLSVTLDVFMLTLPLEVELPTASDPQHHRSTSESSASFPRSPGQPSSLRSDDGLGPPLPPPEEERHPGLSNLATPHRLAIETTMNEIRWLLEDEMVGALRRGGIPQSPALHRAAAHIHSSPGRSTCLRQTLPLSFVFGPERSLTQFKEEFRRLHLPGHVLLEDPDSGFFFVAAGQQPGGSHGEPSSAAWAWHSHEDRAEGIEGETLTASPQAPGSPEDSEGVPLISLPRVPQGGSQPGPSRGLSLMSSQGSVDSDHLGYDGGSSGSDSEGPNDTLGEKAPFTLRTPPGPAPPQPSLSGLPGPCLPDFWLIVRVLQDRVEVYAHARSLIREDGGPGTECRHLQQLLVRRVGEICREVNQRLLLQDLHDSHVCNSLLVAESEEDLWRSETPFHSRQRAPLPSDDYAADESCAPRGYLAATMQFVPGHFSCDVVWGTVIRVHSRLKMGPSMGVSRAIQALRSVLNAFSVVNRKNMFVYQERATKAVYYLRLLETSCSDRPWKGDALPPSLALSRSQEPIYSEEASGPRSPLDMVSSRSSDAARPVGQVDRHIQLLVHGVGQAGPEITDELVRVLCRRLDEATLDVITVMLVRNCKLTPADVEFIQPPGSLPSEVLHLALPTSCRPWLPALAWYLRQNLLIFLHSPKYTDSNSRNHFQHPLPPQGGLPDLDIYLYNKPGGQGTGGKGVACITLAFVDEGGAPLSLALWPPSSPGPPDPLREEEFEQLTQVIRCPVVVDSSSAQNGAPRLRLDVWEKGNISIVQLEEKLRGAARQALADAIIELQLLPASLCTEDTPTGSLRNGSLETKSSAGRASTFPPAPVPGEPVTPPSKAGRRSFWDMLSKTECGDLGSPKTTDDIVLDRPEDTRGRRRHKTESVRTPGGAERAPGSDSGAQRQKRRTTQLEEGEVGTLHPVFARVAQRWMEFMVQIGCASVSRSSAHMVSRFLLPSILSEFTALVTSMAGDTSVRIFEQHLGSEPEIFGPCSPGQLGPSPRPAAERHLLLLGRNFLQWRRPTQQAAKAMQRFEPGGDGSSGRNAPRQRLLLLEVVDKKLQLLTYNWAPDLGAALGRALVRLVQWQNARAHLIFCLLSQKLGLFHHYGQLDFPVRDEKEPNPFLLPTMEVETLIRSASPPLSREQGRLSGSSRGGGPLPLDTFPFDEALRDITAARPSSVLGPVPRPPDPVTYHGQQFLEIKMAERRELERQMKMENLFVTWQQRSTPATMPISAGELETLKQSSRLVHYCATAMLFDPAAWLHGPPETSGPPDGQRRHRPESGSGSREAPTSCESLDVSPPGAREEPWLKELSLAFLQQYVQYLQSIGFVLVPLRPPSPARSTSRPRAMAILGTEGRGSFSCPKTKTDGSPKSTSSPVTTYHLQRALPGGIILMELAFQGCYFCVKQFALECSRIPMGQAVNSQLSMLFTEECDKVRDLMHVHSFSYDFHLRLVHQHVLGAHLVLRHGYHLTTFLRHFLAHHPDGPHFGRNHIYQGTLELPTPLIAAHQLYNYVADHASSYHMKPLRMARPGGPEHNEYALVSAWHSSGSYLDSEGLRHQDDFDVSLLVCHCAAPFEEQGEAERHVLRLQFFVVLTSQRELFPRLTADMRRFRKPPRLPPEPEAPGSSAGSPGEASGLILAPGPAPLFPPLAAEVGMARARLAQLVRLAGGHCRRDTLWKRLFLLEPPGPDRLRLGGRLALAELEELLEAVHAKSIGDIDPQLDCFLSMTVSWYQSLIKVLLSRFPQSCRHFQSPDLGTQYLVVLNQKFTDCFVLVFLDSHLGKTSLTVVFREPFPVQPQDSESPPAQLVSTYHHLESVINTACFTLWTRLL
Sequence of UniProt P12931 (P12931 whole entry, looked up): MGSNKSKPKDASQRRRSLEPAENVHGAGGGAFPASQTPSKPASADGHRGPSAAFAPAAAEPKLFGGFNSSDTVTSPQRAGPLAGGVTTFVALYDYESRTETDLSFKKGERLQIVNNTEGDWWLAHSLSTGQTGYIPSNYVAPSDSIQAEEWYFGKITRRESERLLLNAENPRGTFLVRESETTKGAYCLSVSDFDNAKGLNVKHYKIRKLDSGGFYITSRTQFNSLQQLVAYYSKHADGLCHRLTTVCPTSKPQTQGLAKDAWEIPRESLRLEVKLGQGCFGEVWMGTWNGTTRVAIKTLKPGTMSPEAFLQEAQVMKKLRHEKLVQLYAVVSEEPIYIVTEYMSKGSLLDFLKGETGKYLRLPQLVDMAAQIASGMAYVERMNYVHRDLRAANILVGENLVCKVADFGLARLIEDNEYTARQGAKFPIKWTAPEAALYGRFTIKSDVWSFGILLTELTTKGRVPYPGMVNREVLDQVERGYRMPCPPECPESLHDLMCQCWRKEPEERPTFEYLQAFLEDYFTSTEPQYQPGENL
Sequence of UniProt B2RUZ4 (B2RUZ4 whole entry, looked up): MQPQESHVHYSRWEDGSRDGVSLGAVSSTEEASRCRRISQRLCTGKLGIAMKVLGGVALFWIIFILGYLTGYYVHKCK
Sequence of UniProt O00161 (O00161 whole entry, looked up): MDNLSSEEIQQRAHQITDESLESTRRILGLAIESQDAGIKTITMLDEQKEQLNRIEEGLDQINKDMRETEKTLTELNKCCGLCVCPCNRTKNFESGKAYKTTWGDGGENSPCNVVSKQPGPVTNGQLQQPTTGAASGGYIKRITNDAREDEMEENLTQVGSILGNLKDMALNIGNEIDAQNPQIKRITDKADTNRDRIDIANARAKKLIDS
Sequence of UniProt Q8N196 (Q8N196 whole entry, looked up): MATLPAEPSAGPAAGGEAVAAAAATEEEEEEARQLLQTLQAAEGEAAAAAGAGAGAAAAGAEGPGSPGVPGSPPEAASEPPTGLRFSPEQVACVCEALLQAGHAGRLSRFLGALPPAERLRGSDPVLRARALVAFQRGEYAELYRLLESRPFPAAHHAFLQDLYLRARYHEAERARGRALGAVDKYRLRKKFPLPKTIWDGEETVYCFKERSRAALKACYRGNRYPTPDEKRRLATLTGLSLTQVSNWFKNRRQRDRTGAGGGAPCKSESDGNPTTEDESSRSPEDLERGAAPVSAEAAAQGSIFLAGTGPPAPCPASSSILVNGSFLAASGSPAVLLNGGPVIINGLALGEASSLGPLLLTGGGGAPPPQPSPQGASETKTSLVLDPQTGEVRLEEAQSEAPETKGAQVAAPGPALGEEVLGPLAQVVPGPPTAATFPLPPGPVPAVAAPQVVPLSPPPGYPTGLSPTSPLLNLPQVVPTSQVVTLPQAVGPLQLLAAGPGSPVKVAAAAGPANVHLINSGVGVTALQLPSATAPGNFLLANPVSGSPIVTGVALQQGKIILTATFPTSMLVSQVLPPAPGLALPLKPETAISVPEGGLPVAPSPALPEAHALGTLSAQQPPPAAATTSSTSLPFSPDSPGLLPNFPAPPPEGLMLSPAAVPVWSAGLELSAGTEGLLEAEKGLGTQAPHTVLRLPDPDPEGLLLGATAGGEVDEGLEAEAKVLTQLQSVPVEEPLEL

Compound in the first experiment: CCCS(=O)(=O)Nc1ccc(F)c(C(=O)c2c[nH]c3ncc(Cl)cc23)c1F
In words: log2 fold change, soluble protein after heating vs DMSO (PISA); higher = thermal stabilisation; K562 lysate, 10 uM; active = over 0.2 and 3.5 SD of the protein, either way, in both replicates (recomputed). In outline: (§1)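 Following dounce homogenisation of K562 pellets in PBS pH 7.4 with 1 mM MgCl2, crude extract at 1 mg/mL protein was incubated for 30 min with 10 μM compound. Aliquots were then heated for 3 min over 48°C-58°C and pooled, NP-40 was added to 0.5% at 4°C, and soluble protein was recovered as the supernatant at 21,000xg for 90 min. Channel-sum-equalised TMTpro 16plex LC-MS/MS quantified this protein. Each value, from duplicates, is a log-two fold change in thermal stability relative to solvent controls.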
SKP2 (UniProt Q13309): the log2 fold change was 0.093 (inactive).

For the target SRC isoform 2 (UniProt P12931), the log2 fold change was 0.166 (inactive).

Turning to SLC12A6 isoform 2 (UniProt Q9UHW9), the log2 fold change is 0.009 (inactive).

As for SNAP23 isoform 2 (UniProt O00161), the log2 fold change is 0.09 (inactive).

In the case of SPAG1 (UniProt Q07617), the log2 fold change is 0.028 (inactive).

Take SMARCA4 isoform 4 (UniProt P51532): the log2 fold change is -0.047 (inactive).

Take SZT2 (UniProt Q5T011): the log2 fold change is -0.032 (inactive).

Regarding SHB (UniProt Q15464), the log2 fold change is -0.049 (inactive).

Consider TAF11 (UniProt Q15544), for which the log2 fold change was 0.166 (inactive).

On to SMIM1 (UniProt B2RUZ4), for which the log2 fold change was 0.013 (inactive).

As for SNRPD2 (UniProt K7EJB5), the log2 fold change was -0.029 (inactive).

Take SLC25A36 (UniProt Q96CQ1): the log2 fold change is 0.007 (inactive).

Consider SMPD2 (UniProt O60906), for which the log2 fold change is 0.179 (inactive).

As for SLC40A1 (UniProt Q9NP59), the log2 fold change was -0.037 (inactive).

For the target SLC41A1 (UniProt Q8IVJ1), the log2 fold change was 0.021 (inactive).

As to SIX5 (UniProt Q8N196), the log2 fold change is 0.031 (inactive).

As to SLC35A3 isoform 2 (UniProt Q9Y2D2), the log2 fold change was -0.031 (inactive).

Compound in the next experiment: CCN(CCCOc1ccc2c(Nc3cc(CC(=O)Nc4cccc(F)c4)[nH]n3)ncnc2c1)CCOP(=O)(O)O [barasertib]
Described as above. In outline:
as §1
As to SRC isoform 2 (UniProt P12931), the log2 fold change is 0.133 (inactive).

On to SPAG1 (UniProt Q07617), for which the log2 fold change is 0.018 (inactive).

Turning to SZT2 (UniProt Q5T011), the log2 fold change is 0.313 (inactive).

With SNAPC2 (UniProt Q13487), the log2 fold change was -0.211 (inactive).

STAU1 isoform 3 (UniProt O95793): the log2 fold change was 0.014 (inactive).

Turning to SMIM1 (UniProt B2RUZ4), the log2 fold change was 0.002 (inactive).

Regarding SLU7 (UniProt O95391), the log2 fold change was -0.07 (inactive).

Consider SMC4 (UniProt C9JJ64), for which the log2 fold change was 0.152 (inactive).

Turning to SLCO4A1 (UniProt Q96BD0), the log2 fold change was 0.037 (inactive).

As for SIX5 (UniProt Q8N196), the log2 fold change was -0.026 (inactive).

Compound in the next experiment: CC[C@@H]1C(=O)N(C)c2cnc(Nc3ccc(C(=O)NC4CCN(C)CC4)cc3OC)nc2N1C1CCCC1
The experiment is described as above. In a few lines: as §1
For the target SKP2 (UniProt Q13309), the log2 fold change is 0.193 (inactive).

Regarding SRC isoform 2 (UniProt P12931), the log2 fold change was 0.045 (inactive).

Consider SLC12A6 isoform 2 (UniProt Q9UHW9), for which the log2 fold change was 0.053 (inactive).

For SNAP23 isoform 2 (UniProt O00161), the log2 fold change is 0.052 (inactive).

As for SMARCA4 isoform 4 (UniProt P51532), the log2 fold change is 0.049 (inactive).

On to SZT2 (UniProt Q5T011), for which the log2 fold change was 0.293 (inactive).

Consider STAR (UniProt P49675), for which the log2 fold change is 0.074 (inactive).

For the target STK38L (UniProt Q9Y2H1), the log2 fold change was -0.105 (inactive).

Consider SIN3B (UniProt O75182), for which the log2 fold change was -0.092 (inactive).

In the case of TAF11 (UniProt Q15544), the log2 fold change is 0.14 (inactive).

Take STK26 isoform 3 (UniProt Q9P289): the log2 fold change was 0.189 (inactive).

Take SMIM1 (UniProt B2RUZ4): the log2 fold change is -0.108 (inactive).

As for SNRPD2 (UniProt K7EJB5), the log2 fold change is -0.085 (inactive).

On to SLU7 (UniProt O95391), for which the log2 fold change was 0.062 (inactive).

As for SLC25A36 (UniProt Q96CQ1), the log2 fold change was 0.113 (inactive).

In the case of TARDBP (UniProt K7EN94), the log2 fold change was -0.039 (inactive).

Regarding SMPD2 (UniProt O60906), the log2 fold change was 0.051 (inactive).

SLC40A1 (UniProt Q9NP59): the log2 fold change was 0.123 (inactive).

For the target SLC41A1 (UniProt Q8IVJ1), the log2 fold change is 0.085 (inactive).

Consider SLC35A3 isoform 2 (UniProt Q9Y2D2), for which the log2 fold change was 0.056 (inactive).
